The results in this text go back to publication PMC9911399, “Two distinct binding modes provide the RNA-binding protein RbFox with extraordinary sequence specificity”.

T1: RBFOX1 RRM (Homo sapiens, UniProt Q9NWB1 109-208)
T1 sequence: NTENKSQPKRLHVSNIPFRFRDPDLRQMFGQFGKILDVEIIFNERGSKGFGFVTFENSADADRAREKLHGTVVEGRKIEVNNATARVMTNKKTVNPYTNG

B1: ACUGGCG (DNA:RNA)
RNA: GGGAGACCGGAAUUCAGAUUGUCCACUGGCGUUAAAUCCCGUCGUAGCCACCA
DNA 1: CAATCTGAATTCCGGTCTCCC
DNA 2: TGGTGGCTACGACGGGATT
B2: CAGGCCG (DNA:RNA)
RNA: B1 RNA with A25C, C26A, U27G, G29C
DNA 1: CAATCTGAATTCCGGTCTCCC
DNA 2: TGGTGGCTACGACGGGATT
B3: GCGCUGG (DNA:RNA)
RNA: B1 RNA with A25G, U27G, G28C, G29U, C30G
DNA 1: CAATCTGAATTCCGGTCTCCC
DNA 2: TGGTGGCTACGACGGGATT
B4: GCUCUUG (DNA:RNA)
RNA: B1 RNA with A25G, G28C, G29U, C30U
DNA 1: CAATCTGAATTCCGGTCTCCC
DNA 2: TGGTGGCTACGACGGGATT
B5: CGCGCGC (DNA:RNA)
RNA: B1 RNA with A25C, C26G, U27C, G29C, C30G, G31C
DNA 1: CAATCTGAATTCCGGTCTCCC
DNA 2: TGGTGGCTACGACGGGATT
B6: GCUUGUC (DNA:RNA)
RNA: B1 RNA with A25G, G28U, C30U, G31C
DNA 1: CAATCTGAATTCCGGTCTCCC
DNA 2: TGGTGGCTACGACGGGATT
B7: GCUGGUC (DNA:RNA)
RNA: B1 RNA with A25G, C30U, G31C
DNA 1: CAATCTGAATTCCGGTCTCCC
DNA 2: TGGTGGCTACGACGGGATT
B8: GCUCGUC (DNA:RNA)
RNA: B1 RNA with A25G, G28C, C30U, G31C
DNA 1: CAATCTGAATTCCGGTCTCCC
DNA 2: TGGTGGCTACGACGGGATT
B9: GCUUGAG (DNA:RNA)
RNA: B1 RNA with A25G, G28U, C30A
DNA 1: CAATCTGAATTCCGGTCTCCC
DNA 2: TGGTGGCTACGACGGGATT
B10: GCCGCGC (DNA:RNA)
RNA: B1 RNA with A25G, U27C, G29C, C30G, G31C
DNA 1: CAATCTGAATTCCGGTCTCCC
DNA 2: TGGTGGCTACGACGGGATT
B11: GCUUGAA (DNA:RNA)
RNA: B1 RNA with A25G, G28U, C30A, G31A
DNA 1: CAATCTGAATTCCGGTCTCCC
DNA 2: TGGTGGCTACGACGGGATT
B12: GCGCUUG (DNA:RNA)
RNA: B1 RNA with A25G, U27G, G28C, G29U, C30U
DNA 1: CAATCTGAATTCCGGTCTCCC
DNA 2: TGGTGGCTACGACGGGATT
B13: CCGCUGG (DNA:RNA)
RNA: B1 RNA with A25C, U27G, G28C, G29U, C30G
DNA 1: CAATCTGAATTCCGGTCTCCC
DNA 2: TGGTGGCTACGACGGGATT
B14: CGUUGAG (DNA:RNA)
RNA: B1 RNA with A25C, C26G, G28U, C30A
DNA 1: CAATCTGAATTCCGGTCTCCC
DNA 2: TGGTGGCTACGACGGGATT
B15: AGCCGGG (DNA:RNA)
RNA: B1 RNA with C26G, U27C, G28C, C30G
DNA 1: CAATCTGAATTCCGGTCTCCC
DNA 2: TGGTGGCTACGACGGGATT
B16: GUUCCGG (DNA:RNA)
RNA: B1 RNA with A25G, C26U, G28C, G29C, C30G
DNA 1: CAATCTGAATTCCGGTCTCCC
DNA 2: TGGTGGCTACGACGGGATT
B17: UUCCAAA (DNA:RNA)
RNA: GGGAGACCGGAAUUCAGAUUGUCCUUCCAAAUUAAAUCCCGUCGUAGCCACCA
DNA 1: CAATCTGAATTCCGGTCTCCC
DNA 2: TGGTGGCTACGACGGGATT
B18: GACAUUG (DNA:RNA)
RNA: B1 RNA with A25G, C26A, U27C, G28A, G29U, C30U
DNA 1: CAATCTGAATTCCGGTCTCCC
DNA 2: TGGTGGCTACGACGGGATT
B19: GCUAGUA (DNA:RNA)
RNA: B1 RNA with A25G, G28A, C30U, G31A
DNA 1: CAATCTGAATTCCGGTCTCCC
DNA 2: TGGTGGCTACGACGGGATT
B20: GCAAACC (DNA:RNA)
RNA: B1 RNA with A25G, U27A, G28A, G29A, G31C
DNA 1: CAATCTGAATTCCGGTCTCCC
DNA 2: TGGTGGCTACGACGGGATT

Where a chain is given by its changes, count along the chain named. The full ranking holds about 16,000 sequences; the median of “ka relative to ugcaugu” is about 0.0091, and the highest 2% start at about 0.032. The sample holds the highest values, similar sequences and a random draw of the others, so the mix is not that of the screen.

This experiment has as its target T1, RBFOX1 RRM. Nature of the experiment: EMSA; HiTS-Eq, 1 nM pool, 10 min; buffer printed only for the single-RNA assays: 10 mM Tris pH 7.5, 150 mM NaCl, 3.4 mM EDTA, 0.001% NP-40, 30 C. As to conditions: tags: His6 N-terminal (pET28a); label: 5' 32P. In outline: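 These values rest on relative association constants, computed from read-count changes of each RNA species versus the control reaction and normalised to the cognate motif. Reads came from free RNA recovered by 8% native PAGE after purified RbFox RRM (wild type or mutant) at increasing concentrations was equilibrated for 10 min in 50 µL with 1 nM of a 5′-radiolabelled pool with 7 randomized nucleotides and DNA-annealed flanks.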
On the technique in general: A gel shift assay detects complexes by their altered migration in electrophoresis.
In the case of B1, the binding signal was 0.0166 KA relative to UGCAUGU. For B2, the binding signal was 0.00997 KA relative to UGCAUGU. For B3, the binding signal was 0.0322 KA relative to UGCAUGU. To B4 belongs 0.014 KA relative to UGCAUGU. For B5, the binding signal is 0.0126 KA relative to UGCAUGU. In the case of B6 it was 0.0386 KA relative to UGCAUGU; in that of B7, 0.0255 KA relative to UGCAUGU. To B8 belongs 0.0303 KA relative to UGCAUGU; to B9, 0.0353 KA relative to UGCAUGU. In the case of B10 it was 0.0197 KA relative to UGCAUGU; in that of B11, 0.0288 KA relative to UGCAUGU. Regarding B12, the binding signal was 0.0323 KA relative to UGCAUGU. In the case of B13 it was 0.0189 KA relative to UGCAUGU. For B14, the binding signal was 0.0235 KA relative to UGCAUGU.

On to B15, for which the binding signal was 0.0115 KA relative to UGCAUGU. In the case of B16 it was 0.0142 KA relative to UGCAUGU; in that of B17, 0.00275 KA relative to UGCAUGU. In the case of B18 it was 0.0146 KA relative to UGCAUGU; in that of B19, 0.0137 KA relative to UGCAUGU. In the case of B20 it was 0.00398 KA relative to UGCAUGU.
